Measured values as given in PubChem BioAssay.
For part of these data: Results with a measured potency or affinity are listed apart. Calls of active or inactive are those of the source. Unless noted, no rule for the calls is given here.

Key:
[1] = antimalarial activity against Dd2 strain (AID 2302;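 active = growth inhibition above 50% at the single 2 µM test dose, taken to imply half-maximal potency below 2 µM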;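 also: 0% = DMSO untreated growth and 100% = chloroquine plus artemisinin killed control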); settings: P. falciparum Dd2 in RBCs, LDH growth readout, 72 h; at 2 µM; stronger effect = higher value
[2] = HepG2 cytotoxicity, primary screen, cytotoxicity control for P. falciparum antimalarial project, cell-based, ATP luminescence (AID 2303;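 active = inhibition above 50%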;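 also: 0% = DMSO wells and 100% = digitonin-killed cells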); settings: HepG2 viability, 24-48 h, at 10 µM, stronger effect = higher value
[3] = target: L-lactate dehydrogenase (Plasmodium falciparum (isolate CDC / Honduras)) (UniProt Q27743); assay: PfLDH activity inhibition – cell lysate, 3D7 strain, counter-screen for P. falciparum growth inhibition project (AID 2304);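 also: 0% = vehicle and 100% = reference inhibitor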; settings: P. falciparum 3D7 crude extract, LDH APAD/NBT absorbance; at 2 µM; stronger effect = higher value
[4] = inhibition of 3D7 malaria parasite growth – strain 3D7 (AID 2306);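 also: 0% = DMSO wells and 100% = chloroquine plus artemisinin control wells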; settings: P. falciparum 3D7 erythrocytic growth, LDH absorbance, 72 h; at 2 µM; stronger effect = higher value
[5] = target: Calcium-dependent protein kinase 1 (Plasmodium falciparum (isolate 3D7)) (UniProt P62344); assay: PfCDPK1 kinase inhibitors, biochemical, TCAMS library (AID 1159585; cut-off not given, nearly all actives have IC50 up to about 0.98 µM;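 also: inhibitors leave more ATP so luminescence rises with inhibition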); settings: recombinant PfCDPK1, Kinase-Glo ATP depletion luminescence
[6] = target: Plasmodium falciparum protein kinase 6 (PK6, PF3D7_1337100) (UniProt Q8IDW1); assay: PfPK6 kinase inhibitors, biochemical, TCAMS library (AID 1159586); settings: recombinant PfPK6, Kinase-Glo ATP depletion luminescence
[7] = target: Protein kinase 7 (PK7), Plasmodium falciparum 3D7 (PF3D7_0213400) (UniProt Q7YTF7); assay: inhibition of Plasmodium PK7 catalytic activity – biochemical, TCAMS antimalarial set, Kinase-Glo luminescence (AID 1159587); settings: recombinant PfPK7, Kinase-Glo ATP depletion luminescence
[8] = target: Calcium-dependent protein kinase 4 (Plasmodium falciparum (isolate 3D7)) (UniProt Q8IBS5); assay: PfCDPK4 kinase inhibitors, biochemical, TCAMS library (AID 1159588; cut-off not given, nearly all actives have IC50 up to about 0.91 µM); settings: recombinant PfCDPK4, Kinase-Glo ATP depletion luminescence
Calcium-dependent protein kinase 4 (Plasmodium falciparum (isolate 3D7)), sequence (Q8IBS5 whole entry, looked up): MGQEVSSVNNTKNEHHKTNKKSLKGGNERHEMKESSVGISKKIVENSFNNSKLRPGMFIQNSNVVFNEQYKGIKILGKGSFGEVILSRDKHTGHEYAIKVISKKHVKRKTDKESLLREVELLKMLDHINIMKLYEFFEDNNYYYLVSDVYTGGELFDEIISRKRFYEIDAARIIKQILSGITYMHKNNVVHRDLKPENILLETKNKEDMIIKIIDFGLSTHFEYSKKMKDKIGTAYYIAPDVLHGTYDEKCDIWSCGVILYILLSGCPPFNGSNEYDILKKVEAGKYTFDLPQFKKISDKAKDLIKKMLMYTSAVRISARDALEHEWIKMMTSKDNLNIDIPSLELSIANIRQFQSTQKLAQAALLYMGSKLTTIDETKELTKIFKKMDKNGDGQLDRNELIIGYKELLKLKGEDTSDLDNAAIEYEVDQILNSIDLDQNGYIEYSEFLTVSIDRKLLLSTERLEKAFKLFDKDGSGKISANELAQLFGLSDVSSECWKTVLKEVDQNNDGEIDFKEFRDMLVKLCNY

L-lactate dehydrogenase (Plasmodium falciparum (isolate CDC / Honduras)), sequence (Q27743 whole entry, looked up): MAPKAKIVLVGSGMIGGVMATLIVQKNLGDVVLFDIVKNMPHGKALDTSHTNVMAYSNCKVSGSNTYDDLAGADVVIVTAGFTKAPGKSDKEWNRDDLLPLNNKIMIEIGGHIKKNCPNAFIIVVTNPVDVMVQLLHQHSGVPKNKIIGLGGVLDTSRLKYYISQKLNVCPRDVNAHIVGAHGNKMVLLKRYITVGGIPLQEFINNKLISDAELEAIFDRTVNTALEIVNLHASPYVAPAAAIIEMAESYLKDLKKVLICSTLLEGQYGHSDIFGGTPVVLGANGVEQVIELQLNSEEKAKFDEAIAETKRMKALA
Calcium-dependent protein kinase 1 (Plasmodium falciparum (isolate 3D7)), sequence (P62344 whole entry, looked up): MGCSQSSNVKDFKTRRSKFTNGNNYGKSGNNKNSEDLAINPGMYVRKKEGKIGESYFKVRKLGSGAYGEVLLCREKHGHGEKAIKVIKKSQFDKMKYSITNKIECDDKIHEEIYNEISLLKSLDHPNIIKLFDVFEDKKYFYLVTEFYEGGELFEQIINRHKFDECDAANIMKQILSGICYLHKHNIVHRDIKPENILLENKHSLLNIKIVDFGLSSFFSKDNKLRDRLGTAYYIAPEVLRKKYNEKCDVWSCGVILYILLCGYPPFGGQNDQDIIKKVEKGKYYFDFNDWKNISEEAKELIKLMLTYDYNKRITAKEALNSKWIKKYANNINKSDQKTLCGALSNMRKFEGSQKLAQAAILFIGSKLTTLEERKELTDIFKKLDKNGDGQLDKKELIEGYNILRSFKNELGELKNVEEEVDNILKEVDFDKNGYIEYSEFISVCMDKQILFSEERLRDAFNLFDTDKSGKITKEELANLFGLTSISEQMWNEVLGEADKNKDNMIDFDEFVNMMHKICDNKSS
Plasmodium falciparum protein kinase 6 (PK6, PF3D7_1337100), sequence (Q8IDW1 1-305): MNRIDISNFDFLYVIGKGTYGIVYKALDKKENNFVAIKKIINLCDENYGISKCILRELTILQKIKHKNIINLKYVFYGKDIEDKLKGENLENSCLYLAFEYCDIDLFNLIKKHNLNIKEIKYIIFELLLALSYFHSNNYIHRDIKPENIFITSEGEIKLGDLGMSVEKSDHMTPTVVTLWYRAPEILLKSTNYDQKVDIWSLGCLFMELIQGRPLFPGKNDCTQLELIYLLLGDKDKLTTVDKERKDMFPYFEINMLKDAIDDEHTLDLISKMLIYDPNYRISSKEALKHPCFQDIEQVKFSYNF
Protein kinase 7 (PK7), Plasmodium falciparum 3D7 (PF3D7_0213400), sequence (Q7YTF7 1-343): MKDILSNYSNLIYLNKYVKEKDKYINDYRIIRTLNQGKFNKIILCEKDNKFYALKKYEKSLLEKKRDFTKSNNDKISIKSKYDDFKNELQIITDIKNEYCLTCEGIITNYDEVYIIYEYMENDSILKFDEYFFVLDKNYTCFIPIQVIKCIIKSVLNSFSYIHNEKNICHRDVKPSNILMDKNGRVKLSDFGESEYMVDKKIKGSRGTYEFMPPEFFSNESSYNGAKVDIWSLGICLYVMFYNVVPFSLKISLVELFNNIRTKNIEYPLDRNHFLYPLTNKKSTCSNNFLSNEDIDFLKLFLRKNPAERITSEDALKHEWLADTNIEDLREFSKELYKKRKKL

N#Cc1cccc(Nc2ncc3c(-c4cccc(NC(=O)Cc5cccc(Cl)c5)c4)c[nH]c3n2)c1
active: growth inhibition [1] 95% | growth inhibition [4] 101%
inactive: inhibition [2] -1% | inhibition [3] -2% | outcome [5] | outcome [6] | outcome [7] | outcome [8]

CCc1ccc(S(=O)(=O)Nc2cccc(CCN3CCC(N4CCCCC4)CC3)c2)cc1
active: growth inhibition [4] 101%
inactive: growth inhibition [1] 20% | inhibition [2] 21% | inhibition [3] -4% | outcome [5] | outcome [6] | outcome [7] | outcome [8]

COc1cccc(NC(=O)Nc2ccc(Nc3nc(C)cc(N(C)C)n3)cc2)c1
inactive: inhibition [2] 14% | inhibition [3] 5% | outcome [5] | outcome [6] | outcome [7] | outcome [8]
active: growth inhibition [1] 100% | growth inhibition [4] 101%

CC1(CCc2ccccc2)N=C(N)N(Cc2ccccc2)C(=O)C1c1ccc(Cl)c(Cl)c1 (configuration not stated)
inactive: inhibition [3] -4% | outcome [5] | outcome [6] | outcome [7] | outcome [8]
active: growth inhibition [1] 96% | inhibition [2] 100% | growth inhibition [4] 97%

CC(CNc1nc(NCC(c2ccccc2)c2ccccc2)c2[nH]cnc2n1)c1ccccc1 (configuration not stated)
inactive: growth inhibition [1] 24% | inhibition [2] 5% | inhibition [3] -8% | outcome [5] | outcome [6] | outcome [7] | outcome [8]
active: growth inhibition [4] 93%

COc1cc(NC(=O)/C=C/c2ccccc2OC(F)(F)F)cc(OCCN2CCN(CCN3CCOCC3)CC2)c1
active: growth inhibition [4] 98%
inactive: growth inhibition [1] 25% | inhibition [2] 20% | inhibition [3] -1% | outcome [5] | outcome [6] | outcome [7] | outcome [8]

COCCNCc1nc(-c2ccc3c(Nc4ccc(F)c(O)c4)ccnc3c2)cs1
active: growth inhibition [1] 99% | growth inhibition [4] 101%
inactive: inhibition [2] -7% | inhibition [3] 6% | outcome [5] | outcome [6] | outcome [7] | outcome [8]

O=C1OC(c2ccccc2)(c2ccccc2)CN1CC1CCN(Cc2ccc(O)c(Cl)c2)CC1
inactive: inhibition [2] 26% | inhibition [3] -1% | outcome [5] | outcome [6] | outcome [7] | outcome [8]
active: growth inhibition [1] 90% | growth inhibition [4] 98%

CCc1ccc(CN2CCC(CN(c3ccc(N4CCOCC4)c(F)c3)S(=O)(=O)c3ccc(C(C)(C)CC)cc3)CC2)cc1
inactive: inhibition [2] 26% | inhibition [3] -5% | outcome [5] | outcome [6] | outcome [7] | outcome [8]
active: growth inhibition [1] 94% | growth inhibition [4] 93%

Oc1ccccc1Nc1nc(NCc2ccco2)c2ccccc2n1
active: growth inhibition [1] 71% | growth inhibition [4] 99%
inactive: inhibition [2] 0% | inhibition [3] 3% | outcome [5] | outcome [6] | outcome [7] | outcome [8]

CC1(C)N=C(N)N=C(N)C1c1ccc(Cl)cc1 (configuration not stated)
inactive: growth inhibition [1] -2% | inhibition [2] 16% | inhibition [3] 1% | outcome [5] | outcome [6] | outcome [7] | outcome [8]
active: growth inhibition [4] 96%

Cc1nc(N)nc(N)c1-c1cccc(Cl)c1
active: inhibition [2] 60% | growth inhibition [4] 88%
inactive: growth inhibition [1] -1% | inhibition [3] 2% | outcome [5] | outcome [6] | outcome [7] | outcome [8]

Cc1cccc2[nH]c(-c3ccc(-c4ccc(CNCc5ccc(CN)cc5)cc4)s3)nc12
active: growth inhibition [1] 85% | growth inhibition [4] 101%
inactive: inhibition [2] 4% | inhibition [3] -8% | outcome [5] | outcome [6] | outcome [7] | outcome [8]

Oc1ccc(CCNc2nc(N/N=C/c3ccc(Cl)cc3)nc(N3CCNCC3)n2)cc1
inactive: inhibition [2] 14% | inhibition [3] 5% | outcome [5] | outcome [6] | outcome [7] | outcome [8]
active: growth inhibition [1] 68% | growth inhibition [4] 100%

O=c1ccc(CNc2nc(NCCc3ccccc3)nc3cc(Cl)ccc23)c[nH]1
inactive: inhibition [2] 21% | inhibition [3] 3% | outcome [5] | outcome [6] | outcome [7] | outcome [8]
active: growth inhibition [1] 78% | growth inhibition [4] 95%

O=C(Nc1ccc(Br)c(C(F)(F)F)c1)c1cccc([N+](=O)[O-])c1
active: growth inhibition [4] 94%
inactive: growth inhibition [1] 3% | inhibition [2] 24% | inhibition [3] -7% | outcome [5] | outcome [6] | outcome [7] | outcome [8]

CCCCCCCCc1c(C)[nH]c(C)c(Cl)c1=O
active: growth inhibition [1] 95% | growth inhibition [4] 96%
inactive: inhibition [2] -4% | inhibition [3] -3% | outcome [5] | outcome [6] | outcome [7] | outcome [8]

N#Cc1cc(C(=O)Nc2ccccc2)c(N)nc1SCC(=O)Nc1ccc(Br)cc1
inactive: inhibition [2] 11% | inhibition [3] 1% | outcome [5] | outcome [6] | outcome [7] | outcome [8]
active: growth inhibition [1] 66% | growth inhibition [4] 101%

CC(C)n1c(C2CCN(CC3CCN(C(=O)/C=C/c4ccc(Cl)c(Cl)c4)CC3)CC2)nc2ccccc21
inactive: growth inhibition [1] 7% | inhibition [2] 36% | inhibition [3] 2% | outcome [5] | outcome [6] | outcome [7] | outcome [8]
active: growth inhibition [4] 94%

COc1ccc2ncc(F)c(CCN3CCC4(CC3)COC(c3cc5c(cn3)OCCO5)=N4)c2n1
active: growth inhibition [1] 83% | inhibition [2] 79% | growth inhibition [4] 89%
inactive: inhibition [3] 5% | outcome [5] | outcome [6] | outcome [7] | outcome [8]

CN(C)c1ccc(CN2CCC(CNC(=O)c3cc(-c4ccccc4F)cs3)C2)cc1 (configuration not stated)
active: growth inhibition [4] 101%
inactive: growth inhibition [1] 33% | inhibition [2] 35% | inhibition [3] 2% | outcome [5] | outcome [6] | outcome [7] | outcome [8]

c1ccc(-c2nc3ccccc3[nH]2)c(Nc2ccnc3cc(-c4nccs4)ccc23)c1
inactive: inhibition [2] -4% | inhibition [3] 3% | outcome [5] | outcome [6] | outcome [7] | outcome [8]
active: growth inhibition [1] 98% | growth inhibition [4] 101%

CN1CCCN(c2ccnc3cc4c(cc23)N(C(=O)c2ccc(Cl)cc2)CC4)CC1
active: growth inhibition [4] 100%
inactive: growth inhibition [1] 0% | inhibition [2] 0% | inhibition [3] 4% | outcome [5] | outcome [6] | outcome [7] | outcome [8]

COc1ccc(CCNCCCCCNCCCc2ccc(Cl)cc2)cc1OC
inactive: growth inhibition [1] 2% | inhibition [2] 24% | inhibition [3] 2% | outcome [5] | outcome [6] | outcome [7] | outcome [8]
active: growth inhibition [4] 101%

O=C(C=Cc1ccc(Br)cc1)N1CCC(CCN2CCC(c3c[nH]c4ccccc34)CC2)CC1
inactive: growth inhibition [1] 24% | inhibition [2] 47% | inhibition [3] 2% | outcome [5] | outcome [6] | outcome [7] | outcome [8]
active: growth inhibition [4] 98%

CCC(C)NS(=O)(=O)c1ccc2nc(Nc3ccc(C)cc3)n(C3CCCCC3)c2c1 (configuration not stated)
active: growth inhibition [1] 97% | growth inhibition [4] 97%
inactive: inhibition [2] -9% | inhibition [3] -4% | outcome [5] | outcome [6] | outcome [7] | outcome [8]

Cc1cc(F)ccc1Nc1nc(N(C)c2ccccc2)c2cc(OCCCN(C)C)ccc2n1
inactive: growth inhibition [1] 49% | inhibition [2] 31% | inhibition [3] 4% | outcome [5] | outcome [6] | outcome [7] | outcome [8]
active: growth inhibition [4] 100%

Cc1cc(NC(=O)c2ccc(S(=O)(=O)N(Cc3ccccc3)C(C)C)cc2)no1
active: growth inhibition [1] 67% | growth inhibition [4] 87%
inactive: inhibition [2] -6% | inhibition [3] -1% | outcome [5] | outcome [6] | outcome [7] | outcome [8]

Cc1noc(C)c1-c1cccc(CNCc2ccc(-c3ccc(-c4nc5ccc(F)cc5[nH]4)s3)cc2)c1
inactive: inhibition [2] 45% | inhibition [3] 6% | outcome [5] | outcome [6] | outcome [7] | outcome [8]
active: growth inhibition [1] 93% | growth inhibition [4] 102%

Cc1ccc(C)c(Cn2c(N3CCC(C(=O)NCc4cccs4)CC3)nc3ccccc32)c1
active: growth inhibition [1] 73% | growth inhibition [4] 89%
inactive: inhibition [2] -2% | inhibition [3] -6% | outcome [5] | outcome [6] | outcome [7] | outcome [8]

NC(=O)c1cccc(C(=O)Nc2cccc(-c3ccc(-c4nc5ccccc5[nH]4)s3)c2)c1
active: growth inhibition [1] 69% | growth inhibition [4] 95%
inactive: inhibition [2] 37% | inhibition [3] 1% | outcome [5] | outcome [6] | outcome [7] | outcome [8]

COc1ccc(S(=O)(=O)NCCC2CCN(CCCCCNC(=O)C=Cc3ccc(Cl)c(Cl)c3)CC2)cc1
inactive: growth inhibition [1] -2% | inhibition [2] 36% | inhibition [3] 5% | outcome [5] | outcome [6] | outcome [7] | outcome [8]
active: growth inhibition [4] 87%

COc1ccccc1CNC(=O)C(=O)Nc1c(-c2ccccc2)[nH]c2ccccc12
active: growth inhibition [1] 91% | growth inhibition [4] 99%
inactive: inhibition [2] 0% | inhibition [3] -2% | outcome [5] | outcome [6] | outcome [7] | outcome [8]

COc1nc2c(N3CCN(CCNCc4ccc5c(n4)NC(=O)CO5)CC3)ccnc2cc1F
inactive: growth inhibition [1] 9% | inhibition [2] 18% | inhibition [3] -2% | outcome [5] | outcome [6] | outcome [7] | outcome [8]
active: growth inhibition [4] 101%

CCN(CCCN1CCCCC1)c1cc(C)nc(Nc2ccc(F)c(C(F)(F)F)c2)n1
active: growth inhibition [1] 93% | growth inhibition [4] 100%
inactive: inhibition [2] 32% | inhibition [3] 0% | outcome [5] | outcome [6] | outcome [7] | outcome [8]

O=C(NC1CCC(CCN2Cc3cccc(F)c3C2)CC1)c1cccc(-c2cccnc2)c1 (configuration not stated)
inactive: inhibition [2] 16% | inhibition [3] -2% | outcome [5] | outcome [6] | outcome [7] | outcome [8]
active: growth inhibition [1] 82% | growth inhibition [4] 98%

CCCN(C(=O)c1ccccc1C)c1nnc(-c2cccc(C)c2)s1
active: growth inhibition [1] 67% | growth inhibition [4] 91%
inactive: inhibition [2] 8% | inhibition [3] -4% | outcome [5] | outcome [6] | outcome [7] | outcome [8]

CC(C)Nc1cc(C(=O)N[C@@H](Cc2ccccc2)[C@H](O)CNC2CCCCC2)cc(N2CCCCS2(=O)=O)c1
inactive: inhibition [2] 9% | inhibition [3] 4% | outcome [5] | outcome [6] | outcome [7] | outcome [8]
active: growth inhibition [1] 98% | growth inhibition [4] 98%

CC=CC(=O)N1CCN(c2nccc(-c3ccc(C(C)(C)C)cc3)n2)CC1
active: growth inhibition [1] 70% | growth inhibition [4] 95%
inactive: inhibition [2] 20% | inhibition [3] 0% | outcome [5] | outcome [6] | outcome [7] | outcome [8]
